Screens (PubChem BioAssay)
Pf growth 96h – P. falciparum growth inhibition at 96 hours | P. falciparum luciferase reporter growth, 96 h | Potency, µM (doses to about 28.7 µM), without a hit: top-dose activity change, negative = inhibition, actives largely listed as inhibitors | 320,000 compounds, 6.9% hits; further: potency means the concentration at half of the fitted maximal effect; on the % scale 0 is the no-effect control and ±100 the full control effect
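Two parasite generations (96 h, 37 C, 5% CO2) of compound exposure in infected erythrocytes (0.05% parasitemia, 2% hematocrit). Luciferase-reporter P. falciparum; decreased luminescence indicates inhibited growth, aimed at apicoplast-acting delayed death.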
Cycloheximide cs – affects cycloheximide protein synthesis inhibition readout, counter-screen; 300,000 compounds, 12% hits; max response, %; AID 2314; cell reporter, cycloheximide protein synthesis inhibition counterscreen; in the data active means max response mostly above about 13%, no sharp cut-off; inactive means mostly below about 14%; further: read at 38.3 µM for the half of the compounds with a filed dose; 0% is about no effect
Pf growth 48h – inhibits P. falciparum growth in the first generation, 48 h | P. falciparum luciferase growth in erythrocytes, 48 h | Potency, µM (top dose mostly 28.7 µM), without a hit: at the top dose activity change, negative = inhibition, hits mostly inhibitors | 310,000 compounds, 5.9% hits | AID 504832; further: potency means the concentration at half of the fitted maximal effect; on the % scale 0 is the no-effect control and ±100 the full control effect
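Growth was read as firefly luciferase luminescence after a 48 h, 37 C, 5% CO2 exposure of compounds to reporter-bearing P. falciparum cultures (0.1% parasitemia, 2% hematocrit final) in Albumax-supplemented RPMI 1640.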
HCMV inh – human cytomegalovirus inhibition | activity change, negative = inhibition, % at 57.5 µM | HFF cells, HCMV-luciferase reporter, 72 h; stronger effect = lower value | 410,000 compounds, 4.5% hits; in the data active means activity change below about -60%; inconclusive means no clear call, values can overlap the other calls; inactive means above about -39%; further: on the % scale 0 is the no-effect control and ±100 the full control effect
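HFF cells seeded 16 h at 37C, treated with compounds, infected with luciferase-reporter HCMV at MOI 1 PFU/cell; luciferase read at 72 h post infection, normalized to buffer-only and Salinomycin controls.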
HCV inhibitor – HCV inhibition; 340,000 compounds, 3.4% hits; Huh7.5.1 HCVcc-Cre infection, luciferase reporter, 44 h; Potency, µM (titrated, usually from 41.8 µM), for the others: at the highest dose activity change, negative = inhibition, usual class: inhibitors; further: potency means the concentration at half of the fitted maximal effect; on the % scale 0 is the no-effect control and ±100 the full control effect
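Seed cells (1,000/well) for 4 h; treat with compound and infect with HCVcc-Cre, moi about 0.5. Incubate 44 h, then detect luciferase activity.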
Shiga inhibitor – inhibitors of Shiga toxin in Vero cells; 290,000 compounds, 9.2% hits; inhibition, % at 38.7 µM; Vero cells, Shiga toxin protein synthesis inhibition reporter; in the data active means inhibition mostly above about 28%, no sharp cut-off; inactive means mostly below about 43%; further: 0% is about no effect
* marks the source's active call; other numbers are inactive results; [ ] = remark or other dose. The list is not random: actives were taken first. Their share in the collection is about 21%. Unless noted, the call rests on the fitted dose curve; in most records, active means well fitted inhibition curve with a large enough effect; inconclusive means small, poorly fitted or top-dose-only effect, or another doubt; inactive means no such curve, though single readings can be large or run the other way.

CC(C)C(=O)Nc1cccc(-c2csc(-c3ccccc3)n2)c1 was read as Pf growth 96h inconclusive, Cycloheximide cs 32.3*, Pf growth 48h inconclusive, HCMV inh inconclusive, HCV inhibitor inconclusive and Shiga inhibitor 33.5*.
`CC(C)c1nnc(NC(=O)C2CCN(C(=O)c3ccco3)CC2)s1` gave Pf growth 96h -29.9%, Cycloheximide cs 21.0*, Pf growth 48h inconclusive, HCMV inh 60.2, HCV inhibitor 5.0% and Shiga inhibitor 40.4*.
For Cc1cccc(N2CCN(C(=O)CN3C(=O)CSc4c3c(C)nn4-c3ccccc3)CC2)c1C the results were HCMV inh 0.1.
For N[C@@H](Cc1ccccc1)c1nnc(SCc2ccccc2Cl)o1 the results were Cycloheximide cs 6.7, Pf growth 48h 9.4%, HCMV inh -69.9*, HCV inhibitor -2.8% and Shiga inhibitor 12.6.
For Cc1cc(=O)oc2cc(OCC3CC(c4ccccc4)=NO3)ccc12 (stereo unspecified) the results were Pf growth 96h -40.6%, Cycloheximide cs 21.3*, HCMV inh 51.7, HCV inhibitor inconclusive and Shiga inhibitor 53.3*.
Screening CN(C)C(=O)Oc1ccc(-c2cn3cc(C(F)(F)F)ccc3n2)cc1 returned Pf growth 96h 123.0%, Cycloheximide cs 19.6, Pf growth 48h 110.5%, HCMV inh -28.4, HCV inhibitor 3.1% and Shiga inhibitor 41.0*.
For COc1ccc(OC)c(S(=O)(=O)N2CCC(c3ccncc3)CC2)c1 the results were HCMV inh -7.0.
O=C(NC1CCCC1)c1ccc(COc2ccccc2Br)o1 was read as Pf growth 96h inconclusive, Cycloheximide cs 16.0, Pf growth 48h 0.0%, HCMV inh 37.7, HCV inhibitor 12.6µM* and Shiga inhibitor 11.1.
O=C(CCc1ccccc1)NC(NC(=S)Nc1ccc(Br)cc1)C(Cl)(Cl)Cl (stereo unspecified) was read as Cycloheximide cs -0.8, Pf growth 48h inconclusive, HCMV inh -13.5, HCV inhibitor 2µM* and Shiga inhibitor 6.8.
CC(C)C(=O)N1CCCCCCN1C(=O)C(C)C was read as HCMV inh -9.8.
Screening COc1ccc(Nc2nc(N)c([N+](=O)[O-])c(NC3CCCCC3)n2)cc1 returned Pf growth 96h 10.4µM*, Cycloheximide cs -10.0, Pf growth 48h inconclusive, HCMV inh inconclusive, HCV inhibitor 11.2µM* and Shiga inhibitor -9.0.
Screening CSCCCNC(=S)N1CCc2ccccc2C1 returned Pf growth 96h 71.3%, Cycloheximide cs 28.8*, Pf growth 48h inconclusive, HCMV inh inconclusive, HCV inhibitor -27.1% and Shiga inhibitor 73.8.
CN1CCN(c2ccccc2NC(=O)c2ccc(-c3ccccc3[N+](=O)[O-])o2)CC1 was read as Pf growth 96h 29.1%, Cycloheximide cs -1.4, Pf growth 48h 5.22µM*, HCMV inh 4.5, HCV inhibitor inconclusive and Shiga inhibitor -3.3.
`Cc1ccc(Cn2c(=O)c3cccnc3n(Cc3ccc(C)cc3)c2=O)cc1` gave HCMV inh 6.0.
`CCOC(=O)c1ccc(N(CC2CO2)S(=O)(=O)c2ccc(C)cc2)cc1` (stereo unspecified) gave HCMV inh -16.6 and HCV inhibitor 2.4%.
Screening CCc1cc(=O)oc2cc(OCC(=O)N3CCC[C@H]3C(=O)O)ccc12 returned Pf growth 96h 23.4%, Cycloheximide cs 0.3, Pf growth 48h -2.0%, HCMV inh 12.8, HCV inhibitor 14.5% and Shiga inhibitor -2.9.
Screening Cc1ccc(NC(=O)NCCN2CCN(C(=O)Nc3ccc(C)cc3)CC2)cc1 returned Pf growth 96h inconclusive, Cycloheximide cs -4.9, Pf growth 48h inconclusive, HCMV inh 12.9, HCV inhibitor inconclusive and Shiga inhibitor -5.9.
CCS(=O)(=O)CCSc1nc(-c2ccc(Br)cc2)cc(-c2ccccc2)c1C#N was read as HCMV inh 16.1.
For Cc1cccc(C)c1OCC(=O)Nc1cccc(NC(=O)c2ccco2)c1 the results were Cycloheximide cs 14.0, Pf growth 48h inconclusive, HCMV inh -31.2, HCV inhibitor 11.2µM* and Shiga inhibitor 14.8.
`Cc1cc(=O)[nH]c(N/N=C/c2cccc([N+](=O)[O-])c2)n1` gave Pf growth 96h 299.6%, Cycloheximide cs -1.5, Pf growth 48h 25.6%, HCMV inh 35.3, HCV inhibitor 3.9% and Shiga inhibitor -6.8.
`O=C(CCN1N=C(c2ccccc2)CCC1=O)NC1CCCCC1` gave HCMV inh -76.7*.
`Cc1cc(NC(=O)CCl)on1` gave Pf growth 96h inconclusive, Cycloheximide cs 1.2, Pf growth 48h 10.4µM*, HCMV inh -68.0*, HCV inhibitor inconclusive and Shiga inhibitor 10.9.
Screening N#CCSc1nc2c(c(=O)n1Cc1ccco1)C1(CCCC1)Cc1ccccc1-2 returned Pf growth 96h inconclusive, Cycloheximide cs 17.4, Pf growth 48h 3.8%, HCMV inh inconclusive, HCV inhibitor inconclusive and Shiga inhibitor 38.3.
CC(=O)c1c(C)[nH]c(C(=O)Nc2ccccn2)c1C was read as Pf growth 96h 248.9%, Cycloheximide cs 44.1*, Pf growth 48h 174.0%, HCMV inh 111.7, HCV inhibitor -2.4% and Shiga inhibitor 52.4*.
O=C(Nc1ccc(F)cc1)N(CCCN1CCOCC1)Cc1cc2cc3c(cc2[nH]c1=O)OCO3 was read as Pf growth 96h -23.4%, Cycloheximide cs -2.4, Pf growth 48h 13.1µM*, HCMV inh -1.2, HCV inhibitor 0.8% and Shiga inhibitor -3.8.
For CCC1=NN(C(=O)c2ccc(C)cc2)C(O)(c2ccc(Br)cc2)C1 (stereo unspecified) the results were Pf growth 96h 13.1µM*, Cycloheximide cs 39.1*, Pf growth 48h 10.6%, HCMV inh 66.5, HCV inhibitor 11.3% and Shiga inhibitor 44.2*.
`COc1cccc(/C=N/Nc2c(Cl)cncc2Cl)c1O` gave Pf growth 96h -1.0%, Cycloheximide cs 31.7*, Pf growth 48h 71.1%, HCMV inh 88.7, HCV inhibitor inconclusive and Shiga inhibitor 84.5*.
Screening CC1N=C2c3ccccc3N=C(SCC(=O)NCCc3ccc(Cl)cc3)N2C1=O (stereo unspecified) returned HCMV inh -14.9.
